Data published in PubChem BioAssay (NCATS).
Records with an inconclusive call do not appear. Entries that show only a call come without a potency. Active and inactive are the calls of the source. Calls follow the shape of the dose curve; as a rule, active = well fitted cell-killing curve with a large enough effect; inconclusive = small, poorly fitted or top-dose-only effect; inactive = flat fitted curve, though single readings scatter.

Test: Cellular viability qHTS for adrenocortical cancer (ACC) cell line NCI-H295R (AID 1963990); also: nearly all actives have a fitted effect of over 60% in size
Conditions: CellTiter-Glo ATP luminescence, 48 h; series mostly up to 46.1 µM
In short: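 Readout: CellTiter-Glo luminescence, 20 min RT. Exposure: 48 h, 37C/5% CO2. Cells: NCI-H295R, ITS-DMEM serum-free. Range: up to 46 uM. Analysis: 4PL fit, IC50 plus efficacy.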
Potency is read from the fitted curve at half-maximal effect.

| SMILES | Potency | activity change, negative = viability loss |
| --- | --- | --- |
| CCOC(=O)CCNc1cc(N2CCc3ccccc3CC2)nc(-c2ccccn2)n1 | 8.91 µM (active) |  |
| COc1cc2c(cc1OC)C(=O)CC2 | inactive |  |
| C[C@@H](Oc1cc(C(=O)Nc2ccc(C(=O)N3CCN(C)CC3)cc2)nnc1N)c1c(Cl)ccc(F)c1Cl | 2.82 µM (active) |  |
| O=C(NCCc1c[nH]c2ccccc12)c1cccnc1 | inactive |  |
| CCCOc1ccn2c(C(C)=O)cc(-c3ccccc3S(C)(=O)=O)c2c1 | inactive |  |
| Cc1c(C)c2c(c(C)c1OC(=O)CCC(=O)OCCO)CC[C@@](C)(CCC[C@H](C)CCC[C@H](C)CCCC(C)C)O2 | 13 µM (active) |  |
| CC(=O)CC(c1ccc([N+](=O)[O-])cc1)c1c(O)c2ccccc2oc1=O (configuration not stated) | inactive |  |
| CC(/C=C/C(=O)NO)=C\[C@@H](C)C(=O)c1ccc(N(C)C)cc1 | 3.98 µM (active) |  |
| NC(=O)c1ncn([C@@H]2O[C@H](CO)[C@@H](O)[C@H]2O)c1O | inactive |  |
| CCCCOC(=O)CC(CC(=O)OCCCC)(OC(C)=O)C(=O)OCCCC | inactive |  |
| Cc1[nH]c(/C=C2\C(=O)Nc3ccc(S(=O)(=O)N(C)c4cccc(Cl)c4)cc32)c(C)c1C(=O)N1CCN(C)CC1 | 14.1 µM (active) |  |
| Nc1c2ccccc2nc2ccccc12 | 7.31 µM (active) |  |
| Cc1cc(I)ccc1Nc1c(C(=O)NOCC2CC2)cc(F)c(F)c1F | 3.98 µM (active) |  |
| CN(C)CCOc1ccc(-c2nc(-c3ccc4c(c3)CC/C4=N\O)c(-c3ccncc3)[nH]2)cc1 | 28.2 µM (active) |  |
| CC(C)(C)CC(C)(C)c1ccc(O)c(-n2nc3ccccc3n2)c1 | inactive |  |
| C[C@H]1[C@H](C)CC[C@]2(C(=O)O)CC[C@]3(C)C(=CC[C@@H]4[C@@]5(C)CC[C@H](O)C(C)(C)[C@@H]5CC[C@]43C)[C@H]12 | inactive |  |
| O=C(/C=C/c1ccc(/C=C/C(=O)Nc2ccc(C3=NCCN3)cc2)cc1)Nc1ccc(C2=NCCN2)cc1 |  | -22% [at 3.81 µM] (inactive) |
| CC(C)Cc1ccc([C@@H](C)C(=O)NS(C)(=O)=O)cc1 | inactive |  |
| Cn1cc(-c2cc(Oc3cc(F)c(NC(=O)C4(C(=O)Nc5ccccc5)CC4)cc3F)ccn2)cn1 | 28.2 µM (active) |  |

| SMILES | Potency | activity change, negative = viability loss |
| --- | --- | --- |
| CCN(c1cc(C#CCN2CCOCC2)cc(C(=O)NCc2c(C)cc(C)[nH]c2=O)c1C)C1CCC(N(C)CCOC)CC1 (configuration not stated) | inactive |  |
| C=CC(=O)Nc1cccc(Oc2nc(Nc3ccc(N4CCN(C)CC4)cc3)nc3ccsc23)c1 | 5.01 µM (active) |  |
| CNCCn1c(=O)c2cc(OC)c(OC)cc2c2cnc3cc4c(cc3c21)OCO4 | 0.596 µM (active) |  |
| COc1cc([C@@H]2c3cc4c(cc3[C@@H](O[C@@H]3O[C@@H]5CO[C@@H](c6cccs6)O[C@H]5[C@H](O)[C@H]3O)[C@H]3COC(=O)[C@H]23)OCO4)cc(OC)c1O | 7.08 µM (active) |  |
| Cc1c(NC(=O)c2cc(C(N)=O)nc3cc(F)ccc23)c(C(F)(F)F)nn1Cc1ccc(C(C)(C)C)cc1 | inactive |  |
| C[C@]12CCC(=O)C=C1CC[C@@H]1[C@@H]2[C@@H](O)C[C@@]2(C)[C@H]1CC[C@]2(O)C(=O)COC(=O)CCC(=O)O | inactive |  |
| Cc1cnc(NC(=O)c2cc(Oc3cnc(C(=O)N(C)C)nc3)c3cc(C)oc3c2)cn1 | inactive |  |
| CN1CCN(C(=O)c2ccc(-c3ccc4c(C=O)c(O)ccc4c3)s2)CC1 | inactive |  |
| C=C1C[C@@]2(O)O[C@@]3(C[C@H]2C(C)C)[C@@H](C)CC[C@@H]13 | inactive |  |
| CC(C)(C)C1CCC(CC2=C(O)c3ccccc3C(=O)C2=O)CC1 (configuration not stated) | inactive |  |
| CN1C(CCl)Nc2cc(Cl)c(S(N)(=O)=O)cc2S1(=O)=O (configuration not stated) | inactive |  |
| CCCCOC(=O)NS(=O)(=O)c1sc(CC(C)C)cc1-c1ccc(Cn2ccnc2)cc1 | 25.1 µM (active) |  |
| OCC(CO)N[C@H]1C[C@](O)(CO)[C@@H](O)[C@H](O)[C@H]1O | inactive |  |
| Cc1c(F)ccc(C(=O)Nc2cc([N+](=O)[O-])ccc2N2CCN(C)CC2)c1Cl | inactive |  |
| O=C(NCCCNC(=O)c1ccc[nH]c1=O)c1cc(-c2ccccc2)on1 | 15.8 µM (active) |  |
| COc1c(Nc2ncc(Cl)c(N[C@H]3[C@H](C(N)=O)[C@@H]4C=C[C@@H]3C4)n2)ccc2c1CCC(N1CCOCC1)CC2 (some centres not stated) | 7.94 µM (active) |  |
| O=C(NCc1cccc(O)c1)Nc1nc(-c2ccncc2)cs1 | inactive |  |
| N#Cc1cc2cc(CN3CCC(Nc4ncnc5sc(CC(F)(F)F)cc45)CC3)c(O)cc2n1Cc1cn[nH]c1 | 8.91 µM (active) |  |
